Experimental data taken from ChEMBL document CHEMBL1961873, “Compounds: GSK PKIS; Assays: Nanosyn kinase panel” (2012).

Key:
[1] = target: T1, 3-phosphoinositide-dependent protein kinase 1 (Homo sapiens) (UniProt O15530); settings: at 0.1 µM;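 note: values are mean inhibition of PDK1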
T1 sequence (whole entry): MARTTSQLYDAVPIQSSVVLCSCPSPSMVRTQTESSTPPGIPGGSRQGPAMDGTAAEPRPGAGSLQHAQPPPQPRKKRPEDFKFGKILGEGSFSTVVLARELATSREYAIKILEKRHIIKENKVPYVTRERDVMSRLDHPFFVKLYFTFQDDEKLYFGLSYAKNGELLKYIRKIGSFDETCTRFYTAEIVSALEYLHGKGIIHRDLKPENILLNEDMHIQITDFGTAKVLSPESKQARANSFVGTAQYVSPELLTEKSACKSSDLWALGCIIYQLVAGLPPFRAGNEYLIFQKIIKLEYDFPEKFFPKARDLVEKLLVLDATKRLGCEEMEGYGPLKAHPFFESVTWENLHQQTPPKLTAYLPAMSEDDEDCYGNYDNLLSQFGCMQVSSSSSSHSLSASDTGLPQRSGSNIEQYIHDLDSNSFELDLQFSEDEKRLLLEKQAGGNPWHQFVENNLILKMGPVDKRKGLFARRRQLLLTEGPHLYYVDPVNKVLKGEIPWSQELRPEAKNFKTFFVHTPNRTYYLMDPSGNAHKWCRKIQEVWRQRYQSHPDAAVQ

[2] = target: cAMP-dependent protein kinase catalytic subunit alpha (Homo sapiens) (UniProt P17612); settings: at 0.1 µM
[3] = target: cAMP-dependent protein kinase catalytic subunit alpha (Homo sapiens) (UniProt P17612); settings: at 1 µM
[4] = target: Protein kinase C alpha type (Homo sapiens) (UniProt P17252); settings: at 0.1 µM
[5] = target: Protein kinase C alpha type (Homo sapiens) (UniProt P17252); settings: at 1 µM
[6] = target: Protein kinase C beta type (Homo sapiens) (UniProt P05771); settings: at 0.1 µM
[7] = target: Protein kinase C beta type (Homo sapiens) (UniProt P05771); settings: at 1 µM
[8] = target: Protein kinase C eta type (Homo sapiens) (UniProt P24723); settings: at 0.1 µM
[9] = target: Protein kinase C eta type (Homo sapiens) (UniProt P24723); settings: at 1 µM
[10] = target: Protein kinase C gamma type (Homo sapiens) (UniProt P05129); settings: at 0.1 µM
[11] = target: Protein kinase C gamma type (Homo sapiens) (UniProt P05129); settings: at 1 µM
[12] = target: T2, Protein kinase C iota type (Homo sapiens) (UniProt P41743); settings: at 0.1 µM
T2 sequence (whole entry): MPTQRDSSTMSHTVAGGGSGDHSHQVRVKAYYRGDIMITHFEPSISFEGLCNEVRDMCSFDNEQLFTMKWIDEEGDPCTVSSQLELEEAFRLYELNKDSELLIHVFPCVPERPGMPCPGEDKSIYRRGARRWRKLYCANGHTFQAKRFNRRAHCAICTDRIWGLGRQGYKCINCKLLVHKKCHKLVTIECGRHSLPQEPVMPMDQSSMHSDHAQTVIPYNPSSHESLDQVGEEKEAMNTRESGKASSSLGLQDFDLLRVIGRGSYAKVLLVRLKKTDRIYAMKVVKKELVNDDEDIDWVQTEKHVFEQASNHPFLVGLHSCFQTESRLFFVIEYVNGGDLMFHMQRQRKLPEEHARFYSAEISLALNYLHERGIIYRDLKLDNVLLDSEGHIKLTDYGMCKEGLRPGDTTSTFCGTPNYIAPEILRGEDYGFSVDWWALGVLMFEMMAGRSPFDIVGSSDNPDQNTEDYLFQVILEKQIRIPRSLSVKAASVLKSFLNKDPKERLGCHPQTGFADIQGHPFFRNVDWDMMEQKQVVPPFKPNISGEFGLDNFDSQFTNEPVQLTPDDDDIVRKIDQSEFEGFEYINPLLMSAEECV

[13] = target: T2, Protein kinase C iota type (Homo sapiens); settings: at 1 µM
[14] = target: Protein kinase C theta type (Homo sapiens) (UniProt Q04759); settings: at 0.1 µM
[15] = target: Protein kinase C theta type (Homo sapiens) (UniProt Q04759); settings: at 1 µM
[16] = target: Protein kinase C beta type (Homo sapiens) (UniProt P05771); settings: at 0.1 µM; remark: listed apart in the source
[17] = target: Protein kinase C beta type (Homo sapiens) (UniProt P05771); settings: at 1 µM; remark: listed apart in the source
[18] = target: T3, Serine/threonine-protein kinase D1 (Homo sapiens) (UniProt Q15139); settings: at 0.1 µM
T3 sequence (whole entry): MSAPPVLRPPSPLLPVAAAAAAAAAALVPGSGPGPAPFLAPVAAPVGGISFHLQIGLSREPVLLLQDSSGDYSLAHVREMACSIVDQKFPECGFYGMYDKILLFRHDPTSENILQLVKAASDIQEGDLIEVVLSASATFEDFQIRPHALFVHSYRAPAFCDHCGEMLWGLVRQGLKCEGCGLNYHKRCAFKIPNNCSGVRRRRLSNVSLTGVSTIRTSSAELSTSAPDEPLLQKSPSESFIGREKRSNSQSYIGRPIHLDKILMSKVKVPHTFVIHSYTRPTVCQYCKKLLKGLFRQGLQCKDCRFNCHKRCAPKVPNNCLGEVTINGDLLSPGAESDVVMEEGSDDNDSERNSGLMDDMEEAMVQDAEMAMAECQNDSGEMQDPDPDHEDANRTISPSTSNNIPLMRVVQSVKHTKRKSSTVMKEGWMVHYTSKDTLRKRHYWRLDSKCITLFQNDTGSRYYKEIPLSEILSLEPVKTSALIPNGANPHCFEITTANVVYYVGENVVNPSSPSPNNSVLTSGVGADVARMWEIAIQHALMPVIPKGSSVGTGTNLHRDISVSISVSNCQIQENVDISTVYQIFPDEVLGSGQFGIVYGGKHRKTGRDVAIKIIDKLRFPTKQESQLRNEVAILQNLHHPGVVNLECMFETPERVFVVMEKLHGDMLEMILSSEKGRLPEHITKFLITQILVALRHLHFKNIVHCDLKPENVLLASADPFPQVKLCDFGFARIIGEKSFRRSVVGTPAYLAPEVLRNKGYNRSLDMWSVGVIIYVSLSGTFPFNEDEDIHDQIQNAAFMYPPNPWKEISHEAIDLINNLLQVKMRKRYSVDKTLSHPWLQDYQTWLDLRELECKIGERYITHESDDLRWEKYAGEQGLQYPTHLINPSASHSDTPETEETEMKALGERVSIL

[19] = target: T3, Serine/threonine-protein kinase D1 (Homo sapiens); settings: at 1 µM
[20] = target: T4, Serine/threonine-protein kinase D2 (Homo sapiens) (UniProt Q9BZL6); settings: at 0.1 µM;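 note: reported percent inhibition values are means, part of the GSK PKIS kinase panel screen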
T4 sequence (whole entry): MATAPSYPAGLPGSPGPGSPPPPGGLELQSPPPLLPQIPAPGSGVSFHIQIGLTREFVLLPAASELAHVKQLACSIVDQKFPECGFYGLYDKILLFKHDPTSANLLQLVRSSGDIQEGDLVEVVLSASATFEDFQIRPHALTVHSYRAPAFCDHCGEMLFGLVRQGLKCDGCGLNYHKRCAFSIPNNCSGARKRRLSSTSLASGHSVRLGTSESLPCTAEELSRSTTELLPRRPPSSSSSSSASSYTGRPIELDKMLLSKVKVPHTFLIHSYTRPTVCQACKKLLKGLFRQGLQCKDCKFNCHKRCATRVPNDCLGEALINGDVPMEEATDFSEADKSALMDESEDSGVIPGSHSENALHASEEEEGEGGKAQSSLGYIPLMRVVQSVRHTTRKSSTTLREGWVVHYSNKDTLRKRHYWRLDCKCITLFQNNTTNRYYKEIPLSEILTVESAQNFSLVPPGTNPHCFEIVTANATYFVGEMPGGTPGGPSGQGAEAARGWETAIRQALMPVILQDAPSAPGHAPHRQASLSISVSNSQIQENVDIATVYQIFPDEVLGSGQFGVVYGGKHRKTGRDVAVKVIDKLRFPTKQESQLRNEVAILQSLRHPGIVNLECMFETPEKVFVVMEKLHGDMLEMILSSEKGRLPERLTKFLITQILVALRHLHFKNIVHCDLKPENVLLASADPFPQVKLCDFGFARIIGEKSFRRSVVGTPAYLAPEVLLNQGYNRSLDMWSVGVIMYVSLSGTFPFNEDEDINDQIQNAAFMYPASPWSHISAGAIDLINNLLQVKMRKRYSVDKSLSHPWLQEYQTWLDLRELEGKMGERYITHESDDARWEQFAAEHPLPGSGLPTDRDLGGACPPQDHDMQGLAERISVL

Chain of Protein kinase C eta type (Homo sapiens) (P24723 whole entry): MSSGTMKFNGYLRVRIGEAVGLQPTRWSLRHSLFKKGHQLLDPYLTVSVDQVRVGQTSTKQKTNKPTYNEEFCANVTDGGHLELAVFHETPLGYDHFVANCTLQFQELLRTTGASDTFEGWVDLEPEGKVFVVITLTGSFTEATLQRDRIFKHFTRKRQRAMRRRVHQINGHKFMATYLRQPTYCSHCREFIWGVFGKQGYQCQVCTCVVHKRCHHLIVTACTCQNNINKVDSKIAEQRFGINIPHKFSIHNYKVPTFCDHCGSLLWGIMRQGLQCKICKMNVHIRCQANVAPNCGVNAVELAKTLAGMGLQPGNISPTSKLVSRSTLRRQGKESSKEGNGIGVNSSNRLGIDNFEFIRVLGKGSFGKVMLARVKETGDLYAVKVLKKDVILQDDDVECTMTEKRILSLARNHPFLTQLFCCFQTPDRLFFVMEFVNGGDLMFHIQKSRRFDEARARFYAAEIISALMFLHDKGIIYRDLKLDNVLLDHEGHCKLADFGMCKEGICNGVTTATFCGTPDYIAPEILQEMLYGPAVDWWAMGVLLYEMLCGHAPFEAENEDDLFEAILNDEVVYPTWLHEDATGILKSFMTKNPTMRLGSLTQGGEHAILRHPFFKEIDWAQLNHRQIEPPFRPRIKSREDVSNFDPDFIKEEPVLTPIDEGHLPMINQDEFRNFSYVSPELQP
Chain of Protein kinase C theta type (Homo sapiens) (Q04759 whole entry, looked up): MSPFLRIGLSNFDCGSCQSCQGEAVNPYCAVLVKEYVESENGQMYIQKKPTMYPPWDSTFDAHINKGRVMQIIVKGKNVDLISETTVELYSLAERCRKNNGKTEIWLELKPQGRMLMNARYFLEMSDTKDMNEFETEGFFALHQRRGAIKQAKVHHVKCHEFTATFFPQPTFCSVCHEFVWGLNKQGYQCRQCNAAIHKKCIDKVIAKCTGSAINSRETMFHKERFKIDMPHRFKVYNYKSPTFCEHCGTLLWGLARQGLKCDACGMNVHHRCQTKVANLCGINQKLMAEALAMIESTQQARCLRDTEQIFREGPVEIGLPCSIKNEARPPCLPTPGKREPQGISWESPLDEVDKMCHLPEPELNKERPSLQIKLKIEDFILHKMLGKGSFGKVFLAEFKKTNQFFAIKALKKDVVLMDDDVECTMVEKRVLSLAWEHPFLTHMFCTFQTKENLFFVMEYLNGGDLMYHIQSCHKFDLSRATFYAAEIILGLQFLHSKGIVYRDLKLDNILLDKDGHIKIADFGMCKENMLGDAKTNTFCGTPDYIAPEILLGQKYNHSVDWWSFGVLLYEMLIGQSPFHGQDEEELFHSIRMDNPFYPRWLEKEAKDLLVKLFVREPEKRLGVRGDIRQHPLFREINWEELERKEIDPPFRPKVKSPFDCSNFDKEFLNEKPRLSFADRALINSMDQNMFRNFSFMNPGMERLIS
Chain of Protein kinase C beta type (Homo sapiens) (P05771 2-671 limits assumed): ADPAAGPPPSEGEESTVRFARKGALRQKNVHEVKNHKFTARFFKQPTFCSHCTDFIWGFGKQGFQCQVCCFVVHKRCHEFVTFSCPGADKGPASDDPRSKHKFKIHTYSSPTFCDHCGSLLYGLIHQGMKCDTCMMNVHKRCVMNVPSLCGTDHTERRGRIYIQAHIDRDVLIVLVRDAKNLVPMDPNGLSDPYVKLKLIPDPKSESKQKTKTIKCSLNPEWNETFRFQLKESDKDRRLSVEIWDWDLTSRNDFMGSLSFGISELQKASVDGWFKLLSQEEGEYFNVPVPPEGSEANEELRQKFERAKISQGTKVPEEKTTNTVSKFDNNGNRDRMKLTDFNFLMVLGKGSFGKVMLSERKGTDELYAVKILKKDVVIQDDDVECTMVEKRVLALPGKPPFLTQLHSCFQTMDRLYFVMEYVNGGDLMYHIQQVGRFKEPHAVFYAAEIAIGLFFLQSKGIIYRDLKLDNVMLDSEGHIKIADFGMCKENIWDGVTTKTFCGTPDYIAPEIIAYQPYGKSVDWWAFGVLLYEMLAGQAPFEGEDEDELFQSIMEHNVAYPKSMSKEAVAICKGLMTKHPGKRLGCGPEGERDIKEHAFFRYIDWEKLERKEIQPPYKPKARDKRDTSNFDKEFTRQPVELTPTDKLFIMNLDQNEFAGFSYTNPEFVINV

| SMILES | inhibition [1] | inhibition [2] | inhibition [3] | inhibition [4] | inhibition [5] | inhibition [6] | inhibition [7] | inhibition [8] | inhibition [9] | inhibition [10] | inhibition [11] | inhibition [12] | inhibition [13] | inhibition [14] | inhibition [15] | inhibition [16] | inhibition [17] | inhibition [18] | inhibition [19] | inhibition [20] |
| --- | --- | --- | --- | --- | --- | --- | --- | --- | --- | --- | --- | --- | --- | --- | --- | --- | --- | --- | --- | --- |
| COc1ccc(-c2nn3ncccc3c2-c2ccnc(Nc3ccc(Cl)c(C(F)(F)F)c3)n2)cc1 | 0.17% | 1.59% | 1.26% | 0.22% | -0.2% | 0.17% | 3.13% | 2.79% | 2.3% | 1.74% | -0.57% | 0.28% | -1.6% | 1.56% | 2.55% | 0.91% | 0.81% | 2.22% | 3.95% | 2.47% |
| O=C1Nc2ccc(C(=O)c3ccco3)cc2C1=Cc1cc(Cl)c(O)c(Cl)c1 | 3.22% | 1.97% | 4.78% | 1.38% | 3.32% | -0.57% | 1.37% | 4.29% | 7.64% | 1.31% | 6.26% | 4.4% | -0.01% | 2.45% | 7.59% | 1.83% | 3.01% | 2.76% | 6.32% | 2.72% |
| NS(=O)(=O)c1cccc(-c2ccc3c(NC(=O)C4CC4)n[nH]c3c2)c1 | -1.98% | -0.94% | 0.85% | -0.24% | 0.92% | -0.11% | 2.66% | -2.13% | -2.3% | -1.53% | 3.74% | 0.3% | 0.53% | 0.17% | 0.88% | -0.62% | 2.57% | -0.83% | 0.65% | -0.79% |
| Cc1cc(O)cc(C)c1/C=C/c1cncc(-c2nn[nH]n2)c1 | 2.02% | -1.63% | -1.78% | -2.41% | -0.54% | 0.1% | 2.35% | 1% | 5.67% | -3.08% | 3.79% | 2.14% | 2.11% | 2.61% | 3.08% | 1.15% | 4.04% | 1.38% | 4.65% | 2.35% |
| CC(=O)Nc1cccc(C#Cc2cncnc2Nc2ccc(OCc3cccc(F)c3)c(Cl)c2)n1 | -0.76% | 2.4% | 4.87% | 1.1% | 0.59% | 5.03% | 8.84% | 0.65% | 3.65% | 2.74% | 1.63% | 0.57% | -0.05% | 1.96% | 3.96% | 2.66% | 2.15% | -0.03% | -2.44% | -1.45% |
| N#Cc1c(NC(=O)c2cccc3ccccc23)sc2c1CCCC2 | 1.52% | 1.59% | 1.98% | 0.26% | 1.22% | 1.24% | -1.28% | 3.52% | 3.65% | 2.48% | 0.67% | 1.98% | 2.38% | 1.69% | 0.74% | 2.18% | 2.04% | 4.23% | 4.24% | 2.17% |
| CS(=O)(=O)CCN(CC#N)Cc1ccc(-c2ccc3ncnc(Nc4ccc(OCc5cccc(F)c5)c(Cl)c4)c3c2)o1 | 0.12% | -3.08% | -3.11% | -3.93% | -3.34% | -0.34% | -1.95% | 2.38% | 1.49% | -0.22% | -0.45% | 1.19% | 0.81% | 0.98% | 0.92% | 0.59% | 0.66% | -2.21% | -3.04% | -2.89% |
